In PubChem BioAssay (NCATS):
Values without a mark were called inactive. Results filed as inconclusive are left out. Calls of active or inactive are those of the source. Unless noted, calls follow the shape of the dose curve; as a rule, active = well fitted curve in either direction with a large enough effect (not every such curve was filed as active); inconclusive = small, poorly fitted or top-dose-only effect, or another doubt; inactive = flat fitted curve, though single readings scatter.

Legend:
[1] = biological target: Lysosomal acid glucosylceramidase (Homo sapiens) (UniProt P04062); assay: Glucocerebrosidase-p2 (AID 348; in the data active = potency below about 10 µM; also: potency is read from the fitted curve at half-maximal effect); conditions: purified GBA, blue fluorogenic substrate, 40 min
Outline: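 Compounds titrated from 0.6 nM upwards against 0.2 nM enzyme in pH 5.9 citric acid/KH2PO4, taurocholate, tween-20; blue fluorogenic substrate 80 uM, 40 min room temperature, stopped and read Ex 365/Em 440 for AC50.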

[2] = AP1 Signaling Pathway (AID 357); conditions: ME-180 AP-1-bla reporter, EGF-induced, beta-lactamase ratio, 5 h; at 7.69 µM (top of the series) unless noted;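 also: ME-180 reporter cells stimulated with EGF at its EC50 level; % is scaled to controls: 0 for no effect and ±100 for the full control effect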
Outline: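 First, ME-180 AP-1-bla cells were cultured overnight at 37 °C in low-serum Opti-MEM. Next, titrated compounds with EC50 EGF were incubated 5 hours. Finally, CCF4 was added for 2.5 hours and the 460/530 nm ratio recorded.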

[3] = NFAT Signaling Pathway (AID 444); conditions: Jurkat NFAT-bla M1, carbachol, beta-lactamase ratio, 5 h; at 7.69 µM (top of the series) unless noted;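 also: carbachol stimulus at about its EC50 of 1 µM final; % is scaled to controls: 0 for no effect and ±100 for the full control effect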
Outline: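 Jurkat cells carrying an NFAT-driven β-lactamase reporter and co-transfected muscarinic M1 receptor were treated with compound plus carbachol (1 uM final, an EC50 level) for 5 h at 37 °C. CCF4 loading followed for 1 h at RT; 460/530 nm ratio gave %activity.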

[4] = Stat Signaling Pathway (AID 446); conditions: ME-180 SIE beta-lactamase reporter, IL-6 stimulated, 5 h; at 7.69 µM (top of the series) unless noted;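 also: ME-180 cervical cancer cells given 40 pM IL-6 alongside compound; SIE-controlled beta-lactamase reporter measured as 460/530 nm FRET emission ratio; % is scaled to controls: 0 for no effect and ±100 for the full control effect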
Outline: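 Screening format detects activators and inhibitors alike: ME-180 SIE-bla cells stimulated at 40 pM IL-6 for 5 hrs with compound, then dual-emission beta-lactamase read at 405 nm excitation.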

[5] = biological target: Glucocorticoid receptor (Homo sapiens) (UniProt P04150); assay: GR-GFP Redistribution (AID 450;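 active = compounds whose dose series gives a full or clear partial fitted curve of increased nuclear translocation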; also: potency is read from the fitted curve at half-maximal effect); conditions: U2OS GR-GFP nuclear translocation, laser cytometry, 2 h
[6] = biological target: Glucocorticoid receptor (Homo sapiens) (UniProt P04150); assay: GR-EFC Redistribution (AID 451; calls by dose curve; also: potency is read from the fitted curve at half-maximal effect); conditions: CHO-K1 GR-EFC translocation, beta-gal luminescence, 2 h
Outline: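 CHO-K1 cells stably expressing nuclear-localized β-gal enzyme acceptor and GR fused C-terminally to the enzyme donor fragment; ligand-driven nuclear translocation restores β-gal by complementation. Compounds titrated up to 46 uM final, 2 h at 37 °C; luminescence read.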

[7] = biological target: Mitogen-activated protein kinase 10 (Mus musculus) (UniProt Q61831); assay: JNK3 AlphaScreen Assay (AID 530); conditions: JNK3 lysate, c-Jun phosphorylation; series mostly up to 11.4 µM;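 also: kinase came from lysate of stimulated human HepG2 cells; signal reports phosphorylation of biotinylated GST-cJun 1-79 at Ser73 with 10 µM ATP; % is scaled to controls: 0 for no effect and ±100 for the full control effect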
Outline: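 Inhibitors reduce antibody binding to phosphorylated biotin-cJun, lowering AlphaScreen luminescence. Lysates from HepG2 cells pre-activated by IL-1beta plus TNF-alpha supplied JNK3; compounds were titrated.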

[8] = biological target: 3',5'-cyclic-AMP phosphodiesterase 4B (Homo sapiens) (UniProt Q07343); assay: qHTS Assay for Inhibitors of PDE-IV (AID 607; active = well fitted activation curve with a large enough effect in the main read-out, with a control signal flat, not every such curve was filed as active; also: % of control where 0% means no effect); conditions: HEK293 ACTOne CNG channel cells, membrane potential fluorescence; series mostly up to 22.9 µM
Outline: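 The readout is membrane depolarisation from a cAMP-sensing CNG channel, detected with a potential dye at ex 535/em 590. Cells were HEK293-derived (endogenous PDE-IV) at 1000 cells/well, titrated up to 22.9 uM final.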

[9] = qHTS Assay for Identification of Small Molecule Agonists for Hypoxia Response Element Signaling Pathway (AID 914; active = well fitted activation curve with a large enough effect in the signal ratio, with a control signal flat, not every such curve was filed as active; the % refers to the signal ratio; also: % of control where 0% means no effect); conditions: ME-180 (cervical carcinoma) HRE-bla reporter, beta-lactamase ratio, CoCl2, 17 h; activation: hits give high values
Outline: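 HRE-bla ME-180 cells, overnight plating in Opti-MEM with 0.5% dialyzed FBS; cpd titration + EC50 CoCl2, 17 h, 37 degrees Celsius; CCF4 2.5 h RT; 460/530 nm ratio; AC50.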

[10] = Confirmation and Secondary Assay for Modulators of Hemoglobin Beta Chain Splicing at IVS2 654 locus (AID 910; active = well fitted curve in the direction sought with a large enough effect; an effect the other way counts as inactive or inconclusive; also: % of control where 0% means no effect); conditions: HeLa EGFP-654 splicing reporter, GFP fluorescence, 48 h; series mostly up to 38.3 µM
Outline: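 HeLa cells stably carrying EGFP interrupted by mutant beta-globin IVS2-654 intron (CMV-driven) were treated with compound for 2 days at 37C; corrected splicing was scored as total peak GFP intensity per well (488 nm excitation, 500-520 nm emission).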

[11] = Confirmation and Secondary Assay for Modulators of Hemoglobin Beta Chain Splicing at IVS2 705 locus (AID 930; active = well fitted curve in the direction sought with a large enough effect; an effect the other way counts as inactive or inconclusive;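 also: HeLa cells stably expressing the EGFP-705 splicing reporter; GFP fluorescence per well restored by corrected splicing of the IVS2-705 intron in EGFP; % of control where 0% means no effect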); conditions: HeLa EGFP-705 splicing reporter, GFP fluorescence, 48 h; series mostly up to 38.3 µM
Outline: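 Read-out: total peak GFP fluorescence per well (488 nm excitation, 500-520 nm emission) by laser-scanning cytometry. Cells: HeLa EGFP-705 splicing reporter, 2 days compound exposure in Optimem/2% FCS.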

[12] = biological target: Cytochrome P450 2D6 (Homo sapiens) (UniProt P10635); assay: qHTS Assay for Inhibitors and Substrates of Cytochrome P450 2D6 (AID 891; active = well fitted curve in the direction sought with a large enough effect; an effect the other way counts as inactive or inconclusive; also: potency is read from the fitted curve at half-maximal effect; nearly all actives have a fitted effect of over 60% in size); conditions: recombinant CYP2D6, luciferin-ME EGE luminescence; series mostly up to 11.4 µM
Outline: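 Human CYP2D6 (5 nM) with 30 uM Luciferin-ME EGE (at Km) in 100 mM KPO4, compound preincubated 10 min, then NADPH regeneration system for 60 min at room temperature. Luciferin read by luminescence; normalized to 1.43 uM quinidine.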

[13] = biological target: Cytochrome P450 3A4 (Homo sapiens) (UniProt P08684); assay: qHTS Assay for Activators of Cytochrome P450 3A4 (AID 885; active = well fitted curve in the direction sought with a large enough effect; an effect the other way counts as inactive or inconclusive; also: nearly all actives have a fitted effect of over 65% in size); conditions: recombinant CYP3A4, Luciferin-PPXE luminescence, 60 min; series mostly up to 11.4 µM
Outline: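 Steps: enzyme/substrate mix dispensed; compound added, 10 min RT; NADPH regeneration solution added, 60 min RT; luciferin detection buffer stops reaction; 20 min later luminescence measured.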

Sequence of Glucocorticoid receptor (Homo sapiens) (P04150 whole entry, looked up, the tested form may be a part): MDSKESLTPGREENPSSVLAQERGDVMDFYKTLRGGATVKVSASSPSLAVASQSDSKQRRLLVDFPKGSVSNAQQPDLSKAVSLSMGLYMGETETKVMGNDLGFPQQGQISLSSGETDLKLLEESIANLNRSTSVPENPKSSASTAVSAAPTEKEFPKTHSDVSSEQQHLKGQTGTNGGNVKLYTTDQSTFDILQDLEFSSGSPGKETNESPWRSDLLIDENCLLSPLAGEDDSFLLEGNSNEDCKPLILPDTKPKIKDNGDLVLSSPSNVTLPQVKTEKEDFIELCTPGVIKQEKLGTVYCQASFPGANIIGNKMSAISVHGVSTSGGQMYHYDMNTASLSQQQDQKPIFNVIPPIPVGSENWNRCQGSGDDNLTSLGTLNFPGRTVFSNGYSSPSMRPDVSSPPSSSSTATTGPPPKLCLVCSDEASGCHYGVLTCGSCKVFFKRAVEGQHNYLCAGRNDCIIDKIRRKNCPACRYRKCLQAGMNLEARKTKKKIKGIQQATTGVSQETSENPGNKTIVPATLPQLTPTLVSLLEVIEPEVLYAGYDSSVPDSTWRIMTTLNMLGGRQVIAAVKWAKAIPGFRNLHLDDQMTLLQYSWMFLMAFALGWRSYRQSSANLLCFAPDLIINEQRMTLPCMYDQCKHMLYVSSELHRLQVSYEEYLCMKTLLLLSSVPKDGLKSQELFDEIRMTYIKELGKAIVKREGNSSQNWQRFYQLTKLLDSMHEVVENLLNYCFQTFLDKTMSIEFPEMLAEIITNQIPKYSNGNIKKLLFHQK
Sequence of Lysosomal acid glucosylceramidase (Homo sapiens) (P04062 whole entry, looked up): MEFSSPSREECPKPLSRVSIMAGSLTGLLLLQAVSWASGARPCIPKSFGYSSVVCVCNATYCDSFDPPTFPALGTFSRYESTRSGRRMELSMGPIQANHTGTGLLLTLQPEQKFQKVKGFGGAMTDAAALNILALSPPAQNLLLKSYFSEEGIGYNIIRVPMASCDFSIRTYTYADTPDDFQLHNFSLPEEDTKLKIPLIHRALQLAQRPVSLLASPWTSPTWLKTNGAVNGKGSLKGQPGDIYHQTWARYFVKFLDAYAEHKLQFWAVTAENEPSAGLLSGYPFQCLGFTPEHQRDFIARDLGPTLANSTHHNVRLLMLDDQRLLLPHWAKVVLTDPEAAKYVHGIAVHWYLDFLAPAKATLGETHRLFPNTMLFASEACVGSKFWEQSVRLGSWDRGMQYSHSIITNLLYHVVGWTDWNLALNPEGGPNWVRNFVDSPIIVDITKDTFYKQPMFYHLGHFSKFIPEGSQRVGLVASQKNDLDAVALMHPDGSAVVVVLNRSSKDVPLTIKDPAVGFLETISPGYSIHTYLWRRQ
Sequence of 3',5'-cyclic-AMP phosphodiesterase 4B (Homo sapiens) (Q07343 whole entry, looked up): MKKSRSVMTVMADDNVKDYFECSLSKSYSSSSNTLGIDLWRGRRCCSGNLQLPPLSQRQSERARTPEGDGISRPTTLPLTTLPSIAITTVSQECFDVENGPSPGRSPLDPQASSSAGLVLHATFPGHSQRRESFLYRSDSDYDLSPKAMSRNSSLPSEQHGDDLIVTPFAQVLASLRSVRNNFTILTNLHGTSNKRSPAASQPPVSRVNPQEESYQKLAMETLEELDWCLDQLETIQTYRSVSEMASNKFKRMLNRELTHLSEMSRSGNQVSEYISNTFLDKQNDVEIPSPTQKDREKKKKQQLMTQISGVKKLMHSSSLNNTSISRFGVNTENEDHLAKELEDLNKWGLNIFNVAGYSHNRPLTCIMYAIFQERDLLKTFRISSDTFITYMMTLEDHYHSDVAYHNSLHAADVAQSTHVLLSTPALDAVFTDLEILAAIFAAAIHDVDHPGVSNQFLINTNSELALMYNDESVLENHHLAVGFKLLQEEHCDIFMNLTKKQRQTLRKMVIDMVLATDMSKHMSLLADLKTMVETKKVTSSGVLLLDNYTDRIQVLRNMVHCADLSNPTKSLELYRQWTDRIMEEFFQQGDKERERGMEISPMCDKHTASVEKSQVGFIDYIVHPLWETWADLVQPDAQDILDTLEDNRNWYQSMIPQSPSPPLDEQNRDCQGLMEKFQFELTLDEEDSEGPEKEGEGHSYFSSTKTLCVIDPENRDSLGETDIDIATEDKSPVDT
Sequence of Cytochrome P450 3A4 (Homo sapiens) (P08684 whole entry, looked up): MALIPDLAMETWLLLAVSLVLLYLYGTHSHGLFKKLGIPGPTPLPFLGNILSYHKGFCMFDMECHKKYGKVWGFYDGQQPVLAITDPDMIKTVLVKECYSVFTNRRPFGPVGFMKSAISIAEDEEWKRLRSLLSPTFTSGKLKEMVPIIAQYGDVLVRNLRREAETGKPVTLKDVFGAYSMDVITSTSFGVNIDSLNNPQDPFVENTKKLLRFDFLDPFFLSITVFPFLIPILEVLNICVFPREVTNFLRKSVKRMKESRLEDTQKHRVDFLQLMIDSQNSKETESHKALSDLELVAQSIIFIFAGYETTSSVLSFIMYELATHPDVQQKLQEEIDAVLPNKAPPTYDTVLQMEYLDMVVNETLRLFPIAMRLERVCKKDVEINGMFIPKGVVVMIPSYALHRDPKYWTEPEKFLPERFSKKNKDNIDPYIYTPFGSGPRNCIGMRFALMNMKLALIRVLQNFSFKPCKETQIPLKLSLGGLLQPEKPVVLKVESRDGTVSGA
Sequence of Cytochrome P450 2D6 (Homo sapiens) (P10635 whole entry, looked up): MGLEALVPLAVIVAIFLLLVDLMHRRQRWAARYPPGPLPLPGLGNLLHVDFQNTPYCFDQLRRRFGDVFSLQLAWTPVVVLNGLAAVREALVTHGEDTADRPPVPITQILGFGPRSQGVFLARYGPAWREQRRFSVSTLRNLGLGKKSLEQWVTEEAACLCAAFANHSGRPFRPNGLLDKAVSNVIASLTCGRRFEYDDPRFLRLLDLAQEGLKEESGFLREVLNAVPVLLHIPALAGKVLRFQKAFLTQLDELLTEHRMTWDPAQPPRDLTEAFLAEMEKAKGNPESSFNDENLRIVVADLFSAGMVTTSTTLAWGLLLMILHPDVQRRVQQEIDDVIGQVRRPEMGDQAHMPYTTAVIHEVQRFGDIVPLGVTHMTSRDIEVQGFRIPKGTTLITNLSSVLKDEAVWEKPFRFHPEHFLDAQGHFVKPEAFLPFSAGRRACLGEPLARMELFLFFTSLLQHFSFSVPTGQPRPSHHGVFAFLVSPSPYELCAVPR

| Compound | Potency [1] [µM] | activity change, negative = inhibition [2] [%] | activity change, negative = inhibition [3] [%] | activity, negative = inhibition [4] [%] | Potency [5] [µM] | Potency [6] [µM] | Potency [7] | Potency [8] | activation [9] [%] | outcome [10] | outcome [11] | Potency [12] | Potency [13] |
| --- | --- | --- | --- | --- | --- | --- | --- | --- | --- | --- | --- | --- | --- |
| O=C(CON1C(=O)c2ccccc2C1=O)c1ccccc1 | > 11.4 | -3.99 | 4.1 | 1.01 | > 46 | > 9.22 | inactive | inactive | -13.1 |  |  |  |  |
| Cc1cccc(CNc2nc(-c3ccc(C(=O)N(C)C)cc3)nc3ccccc23)c1 | > 11.4 | -29.6 | 25.2 | -18.6 | > 46 | > 46 | inactive |  |  | inactive | inactive |  |  |
| O=C(NCCO)c1ccc(Cl)cc1 | > 11.4 | -0.923 | 9.91 | 15.2 | > 46 | > 9.22 | inactive | inactive | 9.98 |  |  |  |  |
| c1ccc(-c2cc(-c3cc(-c4ccccn4)[nH]n3)n[nH]2)nc1 | > 11.4 | 4.94 | 1.51 | -2.75 | > 46 | > 9.22 | inactive | inactive | 3.17 |  |  |  |  |
| NC(=O)CS(=O)C[C@H](N)C(=O)O (stereo partly specified) | > 11.4 | 23.6 | 11 | 5.38 | > 46 | > 9.22 | inactive | inactive | 18.8 |  |  |  |  |
| O=C(O)c1cccc(N=Nc2c(S(=O)(=O)O)ccc3c2C(=O)c2ccccc2C3=O)c1O | > 11.4 | 9.86 | -3.54 | -9.02 | > 46 | > 9.22 |  | inactive |  |  |  |  |  |
| O=C(O)CN(CCN(CC(=O)O)CC(=O)O)CC(=O)O.[Cu] | > 11.4 | -4.33 | 0.389 | 6.67 |  |  | inactive | inactive |  |  |  |  |  |
| O=C(O)CC(CC(=O)O)C(=O)O | > 11.4 | -1.11 | 8.83 | 7.1 | > 46 |  | inactive | inactive |  |  |  |  |  |
| C[C@@H]1CCCC(CC(=O)O)(CC(=O)O)C1 | > 11.4 | -2.04 | -0.409 | 6.41 | > 46 |  | inactive | inactive |  |  |  |  |  |
| CC(CCc1nc2ccccc2s1)(c1ccc(O)cc1)c1ccc(O)cc1 | > 11.4 | 7.74 | 1.62 |  | > 46 | > 9.22 | inactive | inactive |  |  |  |  |  |
| CCN(CC)COC(=S)S | > 11.4 | 7.48 | -12.2 |  | > 46 | > 9.22 | inactive | inactive |  |  |  |  |  |
| Nc1ccc(Cc2ccc(N)c(C(=O)O)c2)cc1C(=O)O | > 11.4 | 12.6 | 16.6 | 1.75 |  | > 9.22 | inactive | inactive |  |  |  |  |  |
| CC(C)c1ccc2c(c1)CC[C@H]1[C@@](C)(CN)CCC[C@@]21C | > 11.4 | 6.87 | 30 | 11.3 |  |  | inactive | inactive |  |  |  | 1.26 µM (active) |  |
| CN1CCC[C@@H]1c1cccnc1.O=C(O)c1ccccc1O.O=C([OH2+])c1ccccc1O.O=C([OH2+])c1ccccc1O.[Mn] | > 11.4 | 10.8 | -9.45 | 17.5 |  |  | inactive | inactive |  |  |  |  |  |
| CCOC(=O)Cn1c(C(F)(F)F)nc2nc(Cl)c(Cl)nc21 | > 11.4 | 6.84 | -10.5 |  | > 46 | > 9.22 | inactive | inactive |  |  |  |  |  |
| COc1ccc(C(=O)N2CCC[C@@]3(CCN(c4ccccc4)C3)C2)cc1 | > 11.4 | -5.32 | -9.66 | -1.29 |  | > 46 |  |  |  |  |  |  | inactive |
| Cc1nn(-c2ccc(S(=O)(=O)O)cc2)c(O)c1N=Nc1ccc(-c2ccc(N=Nc3ccc4c(S(=O)(=O)O)cc(S(=O)(=O)O)c(N)c4c3O)c(O)c2)cc1O.[Cu].[Cu] | > 11.4 | 8.16 | 6.08 |  | > 46 | > 9.22 | inactive | inactive |  |  |  |  |  |
